The source made the active and inactive calls.
Legend:
[1] = optical density shifts of acrAB sulA E. coli – strain DRC41, OD650, 48 h, E. coli filamentation inducer project, primary screen (AID 1152); conditions: higher = more signal, called active from +8 up or from −8 down;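 further: E. coli MC1000 strain DRC41 lacking acrAB efflux pump and sulA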
[2] = probe aLefty1 binding on compound microarray – biochemical, small-molecule microarray, 635/667 nm fluorescence, primary screen (AID 1153); conditions: higher = more signal;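 further: score merges spot fluorescence with signal-to-noise ratio from the scanned slide images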
[3] = plasmodial surface anion channel blockers, osmotic lysis – cell-based, P. falciparum Indochina, OD700, 1 h, primary screen (AID 1154); conditions: P. falciparum Indochina infected RBC osmotic lysis, higher = more signal, called active from +8 up or from −8 down
[4] = plasmodial surface anion channel blockers, osmotic lysis – cell-based, P. falciparum Indochina, OD700, 2 h, primary screen (AID 1155);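 further: lysis reports solute entry through the parasite surface anion channel PSAC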; conditions: P. falciparum Indochina infected erythrocytes, higher = more signal, called active from +8 up or from −8 down
[5] = changes in parasitized red cell lysis, either direction – P. falciparum Indochina, OD700, 3 h, PSAC antagonist project, primary screen (AID 1156); conditions: P. falciparum-infected erythrocytes, osmotic lysis, higher = more signal, called active from +8 up or from −8 down
[6] = plasmodial surface anion channel blockers, osmotic lysis – cell-based, P. falciparum Indochina, OD700, 18 h, primary screen (AID 1157); conditions: P. falciparum Indochina infected erythrocytes, osmotic lysis OD700, 18 h; higher = more signal, called active from +8 up or from −8 down
[7] = S6 kinase pathway phospho-S6 level changes – cell-based, A549, cytoblot, luminescence, serum-stimulated, primary screen (AID 1158); conditions: 5 h, higher = more signal;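 further: serum-stimulated A549 lung adenocarcinoma cells; signal is phosphorylated S6 detected by cytoblot immunostaining with HRP secondary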
[8] = biological target: NADPH oxidase 2 (Homo sapiens) (UniProt P04839); assay: compounds shifting NOX2 Amplex Red fluorescence – cell-based, HEK293-NOX2, PMA-stimulated, NOX inhibitor project, primary screen (AID 1159); conditions: 45 min, higher = more signal, called active from +8 up or from −8 down; further: test concentration not given here
Sequence of NADPH oxidase 2 (Homo sapiens) (P04839 whole entry, looked up): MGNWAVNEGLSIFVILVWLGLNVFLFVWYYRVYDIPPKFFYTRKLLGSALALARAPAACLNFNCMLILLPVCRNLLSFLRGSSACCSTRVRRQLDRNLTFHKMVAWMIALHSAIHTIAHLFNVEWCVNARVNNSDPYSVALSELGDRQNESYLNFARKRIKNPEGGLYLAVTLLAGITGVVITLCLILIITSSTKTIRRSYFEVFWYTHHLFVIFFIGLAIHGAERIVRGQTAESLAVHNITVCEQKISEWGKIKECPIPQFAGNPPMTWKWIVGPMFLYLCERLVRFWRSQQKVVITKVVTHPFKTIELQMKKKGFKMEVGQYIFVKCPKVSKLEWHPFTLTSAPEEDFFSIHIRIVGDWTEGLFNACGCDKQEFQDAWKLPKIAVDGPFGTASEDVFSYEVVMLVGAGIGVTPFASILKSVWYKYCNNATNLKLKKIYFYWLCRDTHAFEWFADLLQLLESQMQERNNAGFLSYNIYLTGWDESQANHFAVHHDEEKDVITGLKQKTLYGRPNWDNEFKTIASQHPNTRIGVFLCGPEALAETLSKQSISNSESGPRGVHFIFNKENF

[9] = biological target: NADPH oxidase 4 (Homo sapiens) (UniProt Q9NPH5); assay: compounds shifting NOX4 Amplex Red fluorescence – cell-based, HEK293-NOX4, tetracycline-induced, NOX inhibitor project, primary screen (AID 1160); conditions: HEK293-NOX4, Amplex Red H2O2 fluorescence, 45 min; higher = more signal, called active from +8 up or from −8 down
Sequence of NADPH oxidase 4 (Homo sapiens) (Q9NPH5 whole entry, looked up): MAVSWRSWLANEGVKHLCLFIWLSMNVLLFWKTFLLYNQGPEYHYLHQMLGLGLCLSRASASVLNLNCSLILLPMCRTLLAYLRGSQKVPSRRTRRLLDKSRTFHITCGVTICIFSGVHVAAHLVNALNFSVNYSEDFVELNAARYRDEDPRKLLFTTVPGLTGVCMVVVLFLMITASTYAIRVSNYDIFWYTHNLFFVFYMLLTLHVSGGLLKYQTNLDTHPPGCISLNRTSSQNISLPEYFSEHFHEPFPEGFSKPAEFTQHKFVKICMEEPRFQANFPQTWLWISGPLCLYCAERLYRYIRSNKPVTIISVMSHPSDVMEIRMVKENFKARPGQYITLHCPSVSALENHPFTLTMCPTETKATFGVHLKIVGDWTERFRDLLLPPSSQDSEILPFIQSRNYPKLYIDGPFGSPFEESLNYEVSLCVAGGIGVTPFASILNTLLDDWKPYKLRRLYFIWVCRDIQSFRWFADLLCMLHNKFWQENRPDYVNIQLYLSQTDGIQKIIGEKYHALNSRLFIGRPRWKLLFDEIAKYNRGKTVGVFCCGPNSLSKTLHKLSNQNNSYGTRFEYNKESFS

[10] = biological target: NADPH oxidase 5 (Homo sapiens) (UniProt Q96PH1); assay: compounds shifting NOX5 Amplex Red fluorescence – cell-based, HEK293-NOX5, NOX inhibitor project, primary screen (AID 1161); conditions: HEK293-NOX5, ionomycin, 45 min, higher = more signal
Sequence of NADPH oxidase 5 (Homo sapiens) (Q96PH1 whole entry, looked up): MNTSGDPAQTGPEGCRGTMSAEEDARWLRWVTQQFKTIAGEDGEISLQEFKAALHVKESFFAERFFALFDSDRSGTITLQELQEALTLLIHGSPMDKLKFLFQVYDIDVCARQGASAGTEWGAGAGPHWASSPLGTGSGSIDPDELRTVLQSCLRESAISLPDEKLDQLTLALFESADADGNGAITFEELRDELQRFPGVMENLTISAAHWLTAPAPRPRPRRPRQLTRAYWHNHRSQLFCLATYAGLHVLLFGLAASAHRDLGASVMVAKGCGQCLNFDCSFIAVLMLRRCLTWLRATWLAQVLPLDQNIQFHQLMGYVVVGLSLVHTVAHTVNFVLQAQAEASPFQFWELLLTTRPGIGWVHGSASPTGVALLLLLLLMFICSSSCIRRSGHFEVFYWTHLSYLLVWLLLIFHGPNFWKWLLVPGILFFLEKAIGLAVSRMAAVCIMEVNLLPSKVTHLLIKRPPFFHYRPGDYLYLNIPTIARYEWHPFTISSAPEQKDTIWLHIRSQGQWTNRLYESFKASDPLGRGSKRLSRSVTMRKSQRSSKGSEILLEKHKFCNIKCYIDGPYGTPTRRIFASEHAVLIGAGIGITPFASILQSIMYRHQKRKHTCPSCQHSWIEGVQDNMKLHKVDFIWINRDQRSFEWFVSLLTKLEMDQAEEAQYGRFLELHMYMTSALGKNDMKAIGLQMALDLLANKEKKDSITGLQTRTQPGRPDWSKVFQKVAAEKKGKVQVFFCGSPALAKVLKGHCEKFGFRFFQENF

[11] = compound effects on lung adenocarcinoma cell viability – A549, calcein-AM fluorescence, 48 h, basal, profiling panel (AID 1162); conditions: higher = more signal; further: test concentration not given here
[12] = compound effects on differentiated 3T3-L1 adipocyte viability – cell-based, 3T3-L1 adipocytes, calcein-AM fluorescence, 48 h, basal, profiling panel (AID 1163); conditions: 3T3-L1 adipocytes viability, higher = more signal; further: test concentration not given here
[13] = compound effects on hepatocellular carcinoma cell viability – HepG2, calcein-AM fluorescence, 48 h, basal, profiling panel (AID 1164); conditions: higher = more signal; further: test concentration not given here
[14] = compound effects on multiple myeloma cell viability – MM1S, calcein-AM fluorescence, 48 h, basal, profiling panel (AID 1165); conditions: higher = more signal; further: test concentration not given here
[15] = calcein-AM signal in unstimulated myeloma cells – cell-based, calcein-AM fluorescence, 48 h, PK04 Diversity Set, profiling panel (AID 1166); conditions: RPMI8226 myeloma viability, higher = more signal;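 further: cells grown under basal conditions without added stimulus; test concentration not given here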
[16] = JC-1 mitochondrial signal, unstimulated HepG2 cells – cell-based, JC-1 fluorescence, 24 h, 100 nL compound, profiling panel (AID 1167); conditions: HepG2 mitochondrial potential, higher = more signal; further: test concentration not given here
[17] = JC-1 mitochondrial signal, unstimulated adipocytes – cell-based, JC-1 fluorescence, 3T3-L1 adipocytes, 24 h, 100 nL compound, profiling panel (AID 1168); conditions: JC-1 mitochondrial fluorescence, higher = more signal, called active from +8 up or from −8 down; further: test concentration not given here
[18] = JC-1 mitochondrial signal, unstimulated myeloma cells – cell-based, JC-1 fluorescence, RPMI8226, 24 h, 100 nL compound, profiling panel (AID 1169); conditions: JC-1 mitochondrial potential fluorescence, higher = more signal; further: test concentration not given here
[19] = JC-1 mitochondrial signal, unstimulated MM1S myeloma – cell-based, JC-1 fluorescence, 24 h, 100 nL compound, profiling panel (AID 1170); conditions: MM1S mitochondrial potential, higher = more signal; further: test concentration not given here
[20] = resazurin metabolic signal in A549 cells – cell-based, resazurin fluorescence, 24 h, PK04 Diversity Set, profiling panel (AID 1171); conditions: A549 viability, higher = more signal, called active from +8 up or from −8 down; further: test concentration not given here

| SMILES | z-score [1] | composite z-score [2] | z-score [3] | z-score [4] | z-score [5] | z-score [6] | z-score [7] | z-score [8] | z-score [9] | z-score [10] | z-score [11] | z-score [12] | z-score [13] | z-score [14] | z-score [15] | z-score [16] | z-score [17] | z-score [18] | z-score [19] | z-score [20] |
| --- | --- | --- | --- | --- | --- | --- | --- | --- | --- | --- | --- | --- | --- | --- | --- | --- | --- | --- | --- | --- |
| CC(C)=CCN[C@H](CO)c1ccccc1 | -0.209 (inactive) | -0.114 | 0.128 (inactive) | -0.916 (inactive) | 0.198 (inactive) | -2.39 (inactive) | 0.983 | -0.763 (inactive) | -0.688 (inactive) | -1.61 | -0.11 | 1.93 | -0.0885 | -1.22 | -1.9 | -0.416 | 0.476 (inactive) | -0.0908 | 0.559 | -0.278 (inactive) |
| COC(=O)[C@@]1(CCS(=O)(=O)c2ccccc2)N=C(c2ccc(OCCCO)cc2)O[C@H]1c1ccccc1CN=[N+]=[N-] | -0.146 (inactive) | 0.365 | 19.6 (active) | 3.74 (inactive) | 1.26 (inactive) | 1.33 (inactive) | 0.208 | -0.899 (inactive) | 0.495 (inactive) | -0.807 | -1.33 | -0.688 | -1.12 | -1.92 | -2.59 | -1.13 | 0.877 (inactive) | -1.22 | -1.56 | -2.08 (inactive) |
| COCCOC(=O)N1C(=O)[C@@]2(c3cc(C#Cc4ccc(OC)cc4)ccc31)[C@H](c1ccccc1OCCO)N1[C@H](c3ccccc3)[C@H](c3ccccc3)OC(=O)[C@H]1[C@@H]2C(=O)NC[C@H](O)c1ccccc1 | 0.216 (inactive) | 0.396 | 2.92 (inactive) | 2.16 (inactive) | -0.76 (inactive) | 0.804 (inactive) | -0.325 | 1.16 (inactive) | 1.16 (inactive) | 0.967 | -0.796 | 1.02 | -0.206 | -0.889 | -2.23 | 0.117 | 3.21 (inactive) | -0.485 | -1.26 | -0.762 (inactive) |
| CCS[C@H]1[C@@H](C(=O)O)[C@H](c2ccc(C)cc2)N(S(=O)(=O)c2ccc(C)cc2)[C@@H]1CC | 0.409 (inactive) | 0.157 | 1.56 (inactive) | 1.02 (inactive) | -0.129 (inactive) | 0.831 (inactive) | -0.0726 | 0.983 (inactive) | -0.149 (inactive) | 0.271 | -0.408 | -0.507 | 1.36 | 0.412 | 0.458 | 0.922 | 0.337 (inactive) | 0.551 | -1.88 | -0.545 (inactive) |
| CCOC(=O)C[C@H]1[C@H](OC(=O)c2ccc(C(=O)c3ccccc3)cc2)[C@@H](NC(=O)c2ccccc2)c2cc(OCCCO)ccc2N1C(=O)c1ccc2ccccc2n1 | 0.181 (inactive) | -0.328 | 2.66 (inactive) | 0.748 (inactive) | -0.2 (inactive) | 0.454 (inactive) | -0.0519 | -1.14 (inactive) | 0.923 (inactive) | 1.94 | 0.29 | -0.356 | 0.74 | 0.294 | -0.465 | 1 | 1.76 (inactive) | -0.517 | -0.386 | -0.142 (inactive) |
| C=C(COC)/C(=C/C[C@@H](OC(C)=O)c1ccc(OCCO)cc1)c1cnc2ccccc2c1 | 2.11 (inactive) | 0.127 | 20.2 (active) | 3.53 (inactive) | 0.844 (inactive) | -0.282 (inactive) | 1.81 | -2.04 (inactive) | -0.287 (inactive) | -1.08 | 2.32 | 1.86 | 0.109 | -0.83 | -0.175 | 2.42 | -0.502 (inactive) | -0.612 | -0.701 | 0.0521 (inactive) |
| [N-]=[N+]=NCc1ccccc1C[C@]1(C(=O)N2CCCCC2)N=C(c2ccc(OCCCO)cc2)O[C@H]1c1ccccc1N=[N+]=[N-] | -0.365 (inactive) | 0.286 | 30.8 (active) | 26.5 (active) | 3.55 (inactive) | 6.26 (inactive) | 1.9 | -2.45 (inactive) | 0.306 (inactive) | -2.97 | -1.27 | 1.03 | -0.454 | -2.18 | -3.48 | 0.345 | -0.187 (inactive) | -1.16 | -1.07 | -0.6 (inactive) |
| CN(C)CCCC[C@@H]1NC(=O)[C@H]2C[C@@H](C(=O)NCCCCCCN)[C@@H](c3ccc(O)cc3)N2C1=O | 0.51 (inactive) | 1.5 | 0.453 (inactive) | 0.374 (inactive) | 1.31 (inactive) | 0.0314 (inactive) | -0.24 | 0.277 (inactive) | 0.236 (inactive) | 0.731 | 0.168 | 0.526 | -0.0064 | -0.314 | 0.226 | -0.878 | 0.862 (inactive) | -0.128 | 0.119 | 0.286 (inactive) |
